Consider 102 compounds from PubChem BioAssay AID932 (The Scripps Research Institute Molecular Screening Center, 2007).

About 5,100 (2.5%) of roughly 200,000 compounds were called active.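 How the source made its calls: active means activation above the screen-wide mean activation plus 3 SD (cut at about 130% in these data); inactive means the rest.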 What follows is part of a selection rich in actives, with near analogues and random picks from the rest.

The assay is described as follows: potentiators of IFN-gamma driven STAT1 reporter – cell-based, HTS, luciferase reporter, primary screen (AID 932).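 Further: raw ratio to IFN-gamma control signal so 100% means no change and 0% no light.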 Particulars: NIH 3T3 STAT1-luciferase reporter, luminescence, at 5.5 µM, active compounds read high, 100% = IFN-gamma alone, no compound. (A reporter such as luciferase makes a cellular process visible.)
Consider `CCOC(=O)/C(C#N)=C/c1ccc(N2CCN(Cc3ccccc3)CC2)cc1`, for which the activation (% of control) was 107% (inactive).
The same measure for `CCNc1nc(NC(C)C)nc(N2CC(=O)N(CC(=O)OCC)C2=N)n1`: 93.2% (inactive); for `CC(C)CNC(=S)NC(=O)c1ccc(Cl)cc1`: 136% (active).
Under `Cc1ccc(NC(=O)CN(C)CC(=O)Nc2cccc(F)c2)cc1[N+](=O)[O-]` stands 67.3% (inactive); under `Cc1ccc(OCC(=O)Nn2cnc3ccccc32)cc1`, 104% (inactive).
Under `COC(=O)N/N=C/c1ccc(/C=N/NC(=O)OC)cc1` stands 103% (inactive); under `CN(CC(=O)NCCc1ccccc1)S(=O)(=O)c1cnc[nH]1`, 95.9% (inactive); under `COc1ccc(CCn2ccc(O)c(Cc3ccc(Cl)cc3Cl)c2=O)cc1OC`, 92.6% (inactive).
As for `CN(C)/C=C/C(=O)c1cnc2sccn2c1=O`, the activation (% of control) was 105% (inactive).
The same measure for `N/C(=N\OC(=O)Cc1ccc([N+](=O)[O-])cc1)c1ccccn1`: 139% (active); for `CCN1CC(CN(C)Cc2nc(-c3ccc(Cl)cc3)no2)CC1=O` (configuration not stated): 96.3% (inactive).
The same measure for `CCc1c(C)sc(NC(=O)/C=C/c2ccc3c(c2)OCO3)c1C(=O)OC`: 96.1% (inactive).
Under `Cc1cc(-c2n[nH]c(=S)n2-c2ccc(C)c(C)c2)no1` stands 90.1% (inactive); under `CN(C)S(=O)(=O)c1ccc(N2CCCC2=O)c([N+](=O)[O-])c1`, 108% (inactive).
Consider `CCOC(=O)c1c(C)n(C)c2ccc(OC)c(NS(=O)(=O)CC)c12`, for which the activation (% of control) was 111% (inactive).
For `CNC(=O)COC(=O)c1cc(-c2ccc(OC)cc2)nc2ccccc12`, the activation (% of control) is 99.7% (inactive).
The same measure for `CC(NC(=O)Nc1ccccc1)C(c1cccs1)N1CCN(c2ccccc2)CC1` (configuration not stated): 87% (inactive); for `COCCNC(=O)C(OC(=O)c1cccs1)c1ccc(F)cc1` (configuration not stated): 93.1% (inactive); for `CN(C)c1ccnc2sc3c(=O)n(Cc4ccccc4)cnc3c12`: 78.3% (inactive).
Under `O=C(Cn1cc(C(F)(F)F)ccc1=O)N/N=C/c1ccc(Cl)cc1Cl` stands 116% (inactive).
On to `O=C(Nc1nc(-c2cccnc2)cs1)c1ccccc1F`, for which the activation (% of control) is 141% (active).
For `COc1ccccc1CNC(=O)C1Cc2ccccc2C(=O)O1` (configuration not stated), the activation (% of control) is 102% (inactive).
Under `O=C(Nc1nnc(C2CC2)s1)c1ccccn1` stands 129% (active); under `Cn1cccc1/C=C1\SC(=O)N(CC(=O)Nc2ccc(F)cc2)C1=O`, 100% (inactive).
In the case of `CC1CN(S(=O)(=O)c2ccc(C(=O)NN3CCN(C)CC3)cc2)CC(C)O1` (configuration not stated), the activation (% of control) was 100% (inactive).
Under `CCCC(=O)N=c1sc2cccc(F)c2n1C` stands 114% (inactive); under `O=C(Nc1ccc2c(c1)CCC2)c1ccc(Br)s1`, 165% (active).
As for `O=C(c1cccs1)n1nc(NCc2ccccc2)nc1NCc1ccccc1`, the activation (% of control) was 107% (inactive).
The same measure for `O=C(CCCc1ccccc1)NCc1ccccc1`: 108% (inactive).
The same measure for `Cc1ccc(OCC(=O)NC(C)c2ccccc2)c([N+](=O)[O-])n1` (configuration not stated): 117% (inactive); for `O=C(Nc1cc2ccccc2oc1=O)C1CCCCC1`: 149% (active); for `CCNC(=S)NNC(=O)C1CCN(Cc2ccccc2)CC1`: 90.4% (inactive).
The same measure for `CCCCSc1nc2ccccc2[nH]1`: 121% (inactive); for `Cc1cc(/C=C2/C(=N)N3C(=NC2=O)SN=C3S(C)(=O)=O)c(C)n1-c1ccccc1`: 107% (inactive); for `CCN1CCN(C(C(=O)NC2CCCC2)c2cc3c(cc2[N+](=O)[O-])OCO3)CC1` (configuration not stated): 107% (inactive).
For `Cc1cccc(NC(=O)c2ccccc2NC(=O)C(C)(C)C)n1`, the activation (% of control) is 95.8% (inactive).
The same measure for `Cn1ncc(N2CCN(S(=O)(=O)c3ccc(Br)cc3)CC2)c(Cl)c1=O`: 110% (inactive); for `Cc1cccc(CSc2nnc(NC(=O)CSc3nnc(C)s3)s2)c1`: 107% (inactive).
As for `COCCn1c(C)cc(C2=NNC(=Nc3ccc(F)cc3)SC2)c1C`, the activation (% of control) was 133% (active).
As to `COCCCNC(=O)Cn1cc(/C=C(\C#N)C(=O)N2CCN(c3ccccc3)CC2)c2ccccc21`, the activation (% of control) was 96.8% (inactive).
The same measure for `O=C(COC(=O)c1ccccn1)Nc1cccc2ccccc12`: 103% (inactive); for `O=C(NCCSc1ccccc1)c1ccco1`: 134% (active); for `Cc1occc1C(=O)Nc1nnc(C2CCCCC2)s1`: 107% (inactive).
The same measure for `COc1ccc(-c2csc(Nc3ccccn3)n2)cc1`: 110% (inactive).
Under `C/C(CC(=O)Nc1ccc(C)cc1C)=N\NC(=O)C(C)C` stands 102% (inactive); under `CCCC(=O)Nc1nc2ccc(NC(=O)c3c(F)c(F)c(OC)c(F)c3F)cc2s1`, 102% (inactive).
As for `Cc1cccc(-n2ncc3c(N4CCc5ccccc54)ncnc32)c1`, the activation (% of control) is 113% (inactive).
Regarding `C/C(=C\C(=O)c1ccc(Br)cc1)N1CCCCC1`, the activation (% of control) is 105% (inactive).
Under `O=C(Nc1ccccc1)c1nnsc1S(=O)(=O)c1ccc(Cl)cc1` stands 90% (inactive); under `O=C(NC1=NCCS1)[C@H](Cc1ccccc1)N1C(=O)c2ccccc2C1=O`, 107% (inactive).
As to `COc1ccc(-n2cnc3cc(NCc4ccco4)ccc32)cc1`, the activation (% of control) was 137% (active).
For the compound `CC1CCC(NC(=O)C2c3ccccc3C(=O)N2Cc2ccc3c(c2)OCO3)CC1` (configuration not stated), the activation (% of control) is 89.6% (inactive).
Under `c1ccc2[nH]c(NCCN3CCOCC3)nc2c1` stands 99.9% (inactive); under `CCSc1nc(C)c(CCOc2cccc(C)c2)c(=O)[nH]1`, 102% (inactive).
Under `CCOc1cc2[nH]c(=O)n(Cc3ccc(C(=O)NCCCN4CCCC4=O)cc3)c(=O)c2cc1OCC` stands 92.1% (inactive).
In the case of `C#CCOCCOCCOCCNc1nc(N2CCN(C(=O)[C@H](C(C)C)n3cc(CCO)nn3)CC2)nc(N2CCN(C(=O)[C@H]([C@@H](C)CC)n3cc(CCCN=C(N)N)nn3)CC2)n1`, the activation (% of control) was 100% (inactive).
The same measure for `Cc1cc(/C=N/NC(=O)c2cccnc2)c(C)n1CC(C)C`: 139% (active).
Under `OCCC1CN(Cc2cnc(-c3ccccc3)s2)CCN1CCc1ccccc1` (configuration not stated) stands 100% (inactive); under `O=C(Nc1cccc(Cl)c1N1CCOCC1)c1ccc2c(c1)OCCO2`, 92.9% (inactive).
The same measure for `CCn1c(C(C)C)n[nH]c1=S`: 103% (inactive).
For the compound `CC(C)(C)n1nc2c(c1NC(=O)c1cc3ccccc3o1)CSC2`, the activation (% of control) is 97.4% (inactive).
Under `COc1ccc(CN2CCCC(CNC(=O)c3ccc(F)cc3)C2)cc1OC` (configuration not stated) stands 97.8% (inactive); under `COc1ccc(CCNC(=O)c2ccco2)cc1`, 109% (inactive); under `CCOc1ccc(NC(=O)NNC(=O)c2ccc(Cl)cc2Cl)cc1`, 97.2% (inactive).
For `CC(C)C(=O)Nc1cccc(NC(=O)c2ccc([N+](=O)[O-])cc2Cl)c1`, the activation (% of control) was 112% (inactive).
Under `Cn1nnc2cc(C(=O)NCCC3=CCCCC3)ccc21` stands 153% (active).
Under `Cc1c(Br)ccc(NC(=O)COc2ccccc2C(N)=O)c1C` stands 97.9% (inactive); under `CCc1ccc(C2C(C#N)=C(N)N(N(C)C)C3=C2C(=O)CCC3)s1` (configuration not stated), 105% (inactive).
The same measure for `C/C(=N\NC(=O)c1cccc(N2CCCC2=O)c1)c1ccc(N)cc1`: 113% (inactive); for `S=C(c1ccc(-c2ccccc2)o1)N1CCCCC1`: 138% (active).
Consider `O=C(Nc1ccc(F)c([N+](=O)[O-])c1)C1CC(=O)N(Cc2ccccc2)C1` (configuration not stated), for which the activation (% of control) is 95.9% (inactive).
The same measure for `Cc1ccc(-n2c(SCC(=O)N3c4ccccc4Sc4ccccc43)nnc2-c2ccncc2)cc1`: 109% (inactive).
Under `COc1ccc(-n2ncc3c(N4CCCc5ccccc54)ncnc32)cc1` stands 187% (active).
Under `CC(C)Cc1cc(C(=O)Nc2cc(Br)ccc2O)no1` stands 101% (inactive).
As to `CC(=O)Nc1ccc(/C=N/NC(=O)c2cccs2)cc1`, the activation (% of control) was 136% (active).
The same measure for `COc1ccc(S(=O)(=O)NCC2CCCN(C(=O)c3occc3C)C2)cc1` (configuration not stated): 96.8% (inactive).
The same measure for `CC(NC(=O)Nc1ccc2c(c1)OCO2)c1ccncc1` (configuration not stated): 97.9% (inactive); for `CCOc1cc(/C=C(/C#N)c2ccc(Cl)cc2)cc(Cl)c1OCC(=O)O`: 56.1% (inactive); for `COc1cc(OC)c(C(=O)OCC(=O)N2CC(=O)Nc3ccccc32)cc1OC`: 97% (inactive).
The same measure for `O=C(NCCCn1ccnc1)c1cc(-c2ccccc2)on1`: 161% (active); for `CCC(=O)NC(=S)Nc1ccc(NC(=O)c2ccco2)c(Cl)c1`: 109% (inactive).
As for `O=C(c1cnn(-c2ccc(Cl)cc2)c1)c1ccccc1O`, the activation (% of control) was 137% (active).
The same measure for `COc1cccc(OCC(=O)NNC(=O)c2cnccn2)c1`: 98.7% (inactive).
The same measure for `Cc1ccc(NC(=S)NC(=O)c2ccc(-c3ccccc3)cc2)c(C)c1`: 92% (inactive).
For `O=C(Nc1ccc(Cl)cc1)C1c2cccc[n+]2CC(=O)N1Cc1ccc2c(c1)OCO2` (configuration not stated), the activation (% of control) was 101% (inactive).
Under `CC[N+]1(CC)CC2=Cc3ccccc3CC2C1` (configuration not stated) stands 106% (inactive); under `N/C(=N\OC(=O)c1ccc([N+](=O)[O-])cc1)c1ccccn1`, 81.4% (inactive); under `Cc1nc(-c2ccccc2)sc1C(=O)/C=C/c1ccccc1`, 105% (inactive).
The same measure for `O=C(Nc1ccccc1)c1cc2ccccc2[nH]1`: 137% (active).
The same measure for `O=C(CCN1CCCCC1)N=Nc1c(O)[nH]c2ccccc12`: 93.5% (inactive).
`CN(c1ccc(C(=O)NCCC2=CCCCC2)cc1)S(C)(=O)=O`: the activation (% of control) is 158% (active).
`O=C(NCCc1ccccc1)c1ccc(NC2=NC3CS(=O)(=O)CC3S2)cc1` (configuration not stated): the activation (% of control) is 102% (inactive).
Regarding `O=C(Oc1ccc([N+](=O)[O-])cc1)c1ccc2ccccc2n1`, the activation (% of control) is 94.7% (inactive).
Regarding `CCCOc1ccc(NC(=O)C2OC3OC(C)(C)OC3C3OC(C)(C)OC23)cc1` (configuration not stated), the activation (% of control) was 95.5% (inactive).
The same measure for `CC(=O)Nc1ccc(OCC(=O)NCc2ccc(C)cc2)cc1`: 95.8% (inactive).
The same measure for `Cc1nnc(SCC(=O)N2CCc3ccccc32)n1-c1ccccc1`: 100% (inactive).
Under `Cc1ccc(C(=O)NNC(=O)c2cccs2)cc1` stands 130% (active); under `O=C(Nc1ccc(Cl)cn1)Nc1cccs1`, 123% (inactive); under `c1ccc2c(c1)CSc1sccc1C2=C1CCNCC1`, 98.4% (inactive).
Regarding `CC(C)(C)C(=O)NCCCNc1ccc([N+](=O)[O-])cc1`, the activation (% of control) was 112% (inactive).
Under `O=C(COC(=O)c1ccc2c(c1)OCCO2)NCc1ccccc1` stands 101% (inactive); under `Cc1cccc(-n2cnc(C(=O)Nc3cccnc3)c2)n1`, 140% (active).
